RORg inh: qHTS for inhibitors of ROR gamma transcriptional activity | Drosophila S2 Gal4-RORgamma UAS-luciferase reporter, 20 h | Nuclear receptor ROR-gamma (Mus musculus), P51450 | AID 2551, 2010 | actives 5.4% (n = 310,000) | Potency, µM (top dose mostly 53.6 µM), inactives show at the highest dose activity change, negative = inhibition, hits mostly inhibitors; further: on the % scale 0 is the no-effect control and ±100 the full control effect; nearly all actives have a fitted effect of over 60% in size
Target sequence (P51450 whole entry, looked up, the tested form may be a part): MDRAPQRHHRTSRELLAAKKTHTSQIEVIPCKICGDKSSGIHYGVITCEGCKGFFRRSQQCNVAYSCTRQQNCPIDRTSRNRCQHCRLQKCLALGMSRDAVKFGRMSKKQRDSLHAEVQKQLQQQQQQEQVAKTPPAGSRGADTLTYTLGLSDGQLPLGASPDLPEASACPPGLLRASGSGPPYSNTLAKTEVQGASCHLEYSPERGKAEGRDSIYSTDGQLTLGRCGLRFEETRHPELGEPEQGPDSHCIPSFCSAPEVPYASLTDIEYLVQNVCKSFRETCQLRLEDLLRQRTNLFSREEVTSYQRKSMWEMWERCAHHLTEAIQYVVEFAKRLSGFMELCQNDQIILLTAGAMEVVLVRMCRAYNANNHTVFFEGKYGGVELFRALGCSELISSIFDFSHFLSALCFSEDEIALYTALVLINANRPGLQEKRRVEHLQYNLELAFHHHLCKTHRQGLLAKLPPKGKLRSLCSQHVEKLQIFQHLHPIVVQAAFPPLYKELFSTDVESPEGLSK
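A Gal4/UAS one-hybrid system in insect cells: metallothionein-promoter Gal4–ROR gamma fusion plus Photinus luciferase reporter. Copper sulfate 700 uM final, 20 hr ambient incubation, luminescent detection after 10 min with reagent.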
KB-3-1 tox: qHTS assay for MDR1-selective chemotherapeutics: Primary screen using the parental adenocarcinoma cell KB-3-1; KB-3-1 viability, CellTiter-Glo ATP luminescence, 72 h; Potency, µM (series often up to 46.1 µM), hits mostly cytotoxic; actives 1.4% (n = 400,000); AID 1347075, 2019; further: on the % scale 0 is the no-effect control and ±100 the full control effect; nearly all actives have a fitted effect of over 60% in size
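Using CellTiter-Glo luminescence, growth of non-resistant KB-3-1 adenocarcinoma cells is assessed 72 h after pin-tool compound addition at 37 °C. Normalized responses across the concentration series yield fitted curves.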
KB-V1 MDR tox: qHTS assay for MDR1-selective chemotherapeutics: Primary screen using the drug-selected MDR subline cells KB-V1 | Potency, µM (doses to about 46.1 µM), most hits filed as cytotoxic | KB-V1 MDR cells viability, CellTiter-Glo, 72 h | actives 3.4% (n = 400,000) | AID 1347076, 2019; further: on the % scale 0 is the no-effect control and ±100 the full control effect; nearly all actives have a fitted effect of over 60% in size
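Cells of the MDR subline KB-V1 are plated, dosed with compound at multiple concentrations, and incubated 72 h at 37 degrees C; CellTiter-Glo is then added and luminescence read after 10 min.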
VP16 counter: VP16 counterscreen qHTS for inhibitors of ROR gamma transcriptional activity | Drosophila S2 Gal4-VP16 UAS-luciferase, luminescence, 20 h | Potency, µM (top dose mostly 53.6 µM), for inactives: at the top dose activity, negative = inhibition, actives largely listed as inhibitors | actives 3.5% (n = 310,000) | AID 2546, 2010;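 further: Gal4-VP16 expression switched on by copper sulfate through the metallothionein promoter; on the % scale 0 is the no-effect control and ±100 the full control effect; nearly all actives have a fitted effect of over 50% in size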
MCF10A rerep: A quantitative high throughput screen for small molecules that induce DNA re-replication in MCF 10a normal breast cells. MCF 10A DNA re-replication, Hoechst nuclear intensity, 48 h. Potency, µM (titrated, usually from 46.1 µM), without a hit: top-dose activity, positive = re-replication, most hits filed as activators. actives 2.9% (n = 350,000). AID 624296, 2012; further: % of control where 0% means no effect; nearly all actives have a fitted effect of over 50% in size
SW480 rerep: A quantitative high throughput screen for small molecules that induce DNA re-replication in SW480 colon adenocarcinoma cells; SW480 DNA re-replication, Hoechst DNA content imaging, 48 h; Potency, µM (titrated, usually from 46.1 µM), for inactives: top-dose re-replication activation, most hits filed as activators; actives 1.8% (n = 340,000); AID 624297, 2012; further: % of control where 0% means no effect; nearly all actives have a fitted effect of over 55% in size
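Compounds, transferred as 23 nL by pin tool, were incubated with cells for 48 hr; DNA content per nucleus was then quantified by Hoechst staining and fluorescence plate imaging.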
* hit, by the source's call; i = inactive; ? = inconclusive; nt = no result shown; [ ] = remark or other dose. Hits are enriched below; roughly 10% of the tested compounds scored in any of these assays. The call rests on the fitted dose curve; in most records, active means well fitted curve in the direction sought with a large enough effect; inconclusive means small, poorly fitted or top-dose-only effect, or another doubt; inactive means no such curve, though single readings can be large; an effect the other way counts as inactive or inconclusive. Potency means the concentration at half of the fitted maximal effect.

SMILES	RORg inh	KB-3-1 tox	KB-V1 MDR tox	VP16 counter	MCF10A rerep	SW480 rerep
CC(=O)N1CCC(N(Cc2ccc(C)o2)C(=O)Nc2cccc(C(F)(F)F)c2)CC1	nt	i	?	nt	nt	nt
CCOc1ccc(N(C)c2ccc(/C=C3/SC(=S)NC3=O)cc2)cc1	-127.3%	i	i	?	4.11µM*	?
COc1ccc(/C=C2\Sc3ccc(C(=O)N4CCCC4)cc3N(C)C2=O)cc1OC	3.9%	i	i	-0.9%	11.6%	3.98µM*
COc1ccc(-n2c(=O)c(-c3cc(F)cc(F)c3)nc3cnc(N(C)C)nc32)cc1	-7.6%	nt	nt	-7.1%	nt	nt
C=Cc1ccc(S(=O)(=O)O)cc1	-12.9%	nt	nt	6.2%	-7.1%	-2.6%
C=CCN(C(C(=O)OC)C(C)C)S(=O)(=O)C=C (stereo not given)	-1.2%	nt	nt	18.9%	nt	nt
CS(=O)(=O)N(CC(=O)N1CCCCCC1)c1cccc(Br)c1	37.2%	i	20.6µM*	8.5%	0.7%	1.9%
N#Cc1cccc(NC(=O)CSc2nnc(C3CC3)n2C2CC2)c1	nt	i	i	nt	-1.0%	-9.2%
COc1ccc(-c2cn(Cc3ccc(C(=O)NCc4ccc(C)cc4)cc3)c(C(C)N)n2)cc1 (stereo not given)	nt	i	i	nt	16.5%	20.9%
Cc1cc2c(n1-c1ccc(Cl)cc1)CC(C)(C)CC2=O	33.5%	i	13µM*	-0.2%	-2.0%	-6.0%
CCCN(CC(=O)Nc1ccccc1C)C(=O)/C=C/c1ccc(OC)c(OC)c1	nt	i	i	nt	nt	nt
CC(C)C1NC(=S)N(C2CCCCC2)C1=O (stereo not given)	6.31µM*	i	i	?	-11.6%	2.5%
NC(=S)N/N=C/c1ccc2cccc(OCc3ccccc3)c2n1	7.08µM*	i	i	?	?	13.6%
Cc1ccc(-c2csc(=S)[nH]2)cc1	7.08µM*	i	i	?	11.9%	19.7%
Cc1cc(=O)[nH]c2c(C)cc(S(=O)(=O)N3CCCCC3)cc12	5.62µM*	?	?	18.6%	18.5%	0.5%
C=CCN1C(=O)/C(=C\c2ccc(Cl)cc2)N=C1SCC(=O)NC1CCCCC1	16.2%	i	?	-0.2%	-4.5%	-7.9%
COc1ccc(-n2nc3ccc(N)cc3n2)cc1Cl	-29.4%	i	i	18.4%	?	20.6µM*
COc1ccc(/C(C)=N/NC(=S)NCCc2ccccc2)c(O)c1	5.01µM*	i	i	7.08µM*	?	10.6%
O=[N+]([O-])c1ccc(CN2CC(N3CCC(Cc4ccccc4)CC3)CS2(=O)=O)cc1 (stereo not given)	nt	i	i	nt	nt	nt
CCOC(=O)CSc1nnc(NC(=O)c2ccc3c(c2)OCO3)s1	11.2µM*	nt	nt	15.8µM*	1.5%	-0.1%
Cc1cc(C)n(-c2ccc3cccc(NS(C)(=O)=O)c3n2)n1	4.47µM*	?	?	?	?	?
O=C(Nc1ccc(F)cc1)c1cc(S(=O)(=O)N2CCOCC2)cs1	?	i	i	2.7%	-0.5%	?
O=C(NCc1ccccc1Cl)NCc1noc2ccccc12	nt	i	i	nt	nt	nt
CCOc1ccc2c(c1)c(=O)c(C(=O)c1ccc(CC)cc1)cn2CC(=O)Nc1cccc(Cl)c1	nt	i	i	nt	nt	nt
COc1ccc(/C=C/C(=O)c2ccc(NC(=O)c3cccs3)cc2)cc1OC	2.51µM*	i	20.6µM*	-20.1%	9.2µM*	?
SMILES	RORg inh	KB-3-1 tox	KB-V1 MDR tox	VP16 counter	MCF10A rerep	SW480 rerep
S=C(Nc1ccccc1)Nc1nc2ccccc2n1CCOc1ccc(Br)cc1	1.78µM*	i	i	2.24µM*	?	-3.7%
Oc1ccc(Oc2ccc(Oc3ccc(O)cc3)cc2)cc1	-7.2%	i	?	-14.3%	17.3%	27.1%
O=C(C=Cc1cccnc1)c1ccccc1	nt	?	?	nt	?	12.2%
CCN(Cc1ccccc1)C(=O)c1cc2c(=O)[nH]c3ccc(C)cc3c2s1	nt	i	i	nt	nt	nt
O=[N+]([O-])c1ccc(Sc2n[nH]c(-c3ccc(Cl)cc3Cl)n2)nc1	0.891µM*	i	i	7.08µM*	?	-10.0%
CC(=O)c1ccccc1NS(=O)(=O)c1cc2c(cc1C)NC(=O)CO2	nt	i	i	nt	nt	nt
COc1ccc(CCNC(=O)C(=O)NCc2ccc(C)cc2)cc1OC	-36.8%	i	20.6µM*	-3.0%[0.365 µM]	1.6%	-2.3%
COc1ccc(NC(=O)c2ccc(S(=O)(=O)N3CCOCC3)cc2)c(OC)c1	3.7%	i	i	6.7%[0.365 µM]	6.5%	1.5%
CCOc1ccc(CCNC(=O)CCCc2cc(-c3ccc(OCC)cc3)on2)cc1	nt	i	i	nt	nt	nt
O=C(/C=C/c1ccccc1)c1ccc2c(c1)OCO2	-22.0%	i	i	3.5%	?	?
Cc1[nH]n(C(N)=S)c(=O)c1N=Nc1ccc(Br)cc1	0.355µM*	i	i	2µM*	-9.0%	-15.8%
O=C(O)c1ccccc1SCC(=O)N1CCc2ccccc21	-22.6%	i	i	?	16.4µM*	27.5%
O=S(=O)(c1ccc(Cl)cc1)c1nc(-c2cccs2)oc1SCc1ccc(F)cc1	nt	i	?	nt	nt	nt
Cc1ccc(NC(=O)C2CCCN(S(=O)(=O)c3c(C)noc3/C=C/N(C)C)C2)c(C)c1 (stereo not given)	5.2%	i	i	3.7%	?	19.5%
Cc1ccc(NC(=O)COC(=O)c2ccccc2Cl)cc1S(=O)(=O)N(C)C	44.4%	i	i	2.5%	-3.7%	-1.7%
O=C(CCCn1c(=S)[nH]c2cc3c(cc2c1=O)OCO3)N1CCN(c2ncccn2)CC1	15.8µM*	?	?	-20.9%	2.8%	-8.4%
